Assay [1] can be described thus: CCTE_Deisenroth_AIME_384WELL_CTox_Active: Cytotoxicity Assessment (CTOX) in CCTE's 384-well Estrogen Receptor Transactivation Assay with AIME metabolic competence (metabolism positive), Deisenroth Lab (AID 2284037; active means hit-call score of the fitted dose curve at least 0.9, where 1 is the maximum;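 further: chemicals first conditioned 2 h by alginate-bound induced rat liver S9 before cells; activity means signal loss indicating cell death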). The essentials:
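Chemicals pre-incubated 2 hours with alginate-immobilised phenobarbital/beta-naphthoflavone-induced male Sprague Dawley rat liver S9, then conditioned medium applied 24 hour to VM7Luc4E2 cells. Viability by fluorogenic protease substrate; 10-point series 0.002 - 200 uM.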

For assay [2], the target named is human CYP2D6, CYP2D6 (gene 1565) (UniProt P10635). The experiment in a line: NVS_ADME_hCYP2D6: NovaScreen (NVS) CYP450-related Enzyme Activity (ADME) Assay for human CYP2D6 (AID 2283107; active means hit-call score of the fitted dose curve at least 0.9, where 1 is the maximum). The essentials: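 Insect-cell recombinant enzyme + fluorogenic substrate, cell-free; 1 h incubation; fluorescence intensity readout. Acetonitrile = neg. ctrl/baseline. Single-point 10 uM, duplicate; follow-up concentration series.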
human CYP2D6, CYP2D6 (gene 1565), sequence (P10635 whole entry, looked up): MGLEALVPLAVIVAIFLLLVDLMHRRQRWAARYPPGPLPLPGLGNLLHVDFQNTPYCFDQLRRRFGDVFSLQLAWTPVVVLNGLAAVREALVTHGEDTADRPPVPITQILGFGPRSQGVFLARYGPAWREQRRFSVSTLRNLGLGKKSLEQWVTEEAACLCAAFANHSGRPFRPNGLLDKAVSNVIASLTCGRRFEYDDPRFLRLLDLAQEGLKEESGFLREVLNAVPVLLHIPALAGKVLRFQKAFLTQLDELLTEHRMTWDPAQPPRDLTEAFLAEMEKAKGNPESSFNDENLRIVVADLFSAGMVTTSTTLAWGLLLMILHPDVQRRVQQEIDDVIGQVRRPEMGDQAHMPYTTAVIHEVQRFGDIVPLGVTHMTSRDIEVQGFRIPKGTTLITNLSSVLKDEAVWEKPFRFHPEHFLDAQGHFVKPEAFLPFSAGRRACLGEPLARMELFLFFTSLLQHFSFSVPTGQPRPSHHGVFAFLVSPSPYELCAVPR

The target in assay [3] is Muscarinic acetylcholine receptor M2 (Homo sapiens) (UniProt P08172). Briefly: NVS_GPCR_hM2: NovaScreen (NVS) G Protein-Coupled Receptor Assay for human Muscarinic, M2 Receptor (AID 2283273; active means hit-call score of the fitted dose curve at least 0.9, where 1 is the maximum). The method in brief:
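Filter-based radiodetection read bound radioligand 1 h after dosing CHO-derived membrane protein. Single-concentration duplicates (25 uM) first, then concentration-response for actives; signal loss versus DMSO scored.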

The nature of assay [4]: CCTE_Shafer_MEA_acute_per_network_burst_electrodes_number_mean: CCTE's Neural Acute Assay for Mean Number of Electrodes in a Network Burst, Shafer Lab (AID 2284021).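 Further: curves fitted for decreases only so hits reduce electrodes per burst.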 The method in brief:
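Primary rat cortical networks, mwMEA, 37 C. 20 min stabilization, 40 min baseline, compound 0.03-40 uM, 40 min re-record. Wells need >=10 active electrodes; percent change per well, negative fitting direction.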

The nature of assay [5]: CCTE_Shafer_MEA_acute_network_burst_percentage: CCTE's Neural Acute Assay for Percentage of Network Bursts, Shafer Lab (AID 2284022).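 Further: curves fitted for loss so actives lower network burst percentage.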 The method in brief:
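Readout is the fraction of spikes falling in network bursts, expressed as per-well percent change from a 40-min pre-exposure baseline. Primary rat cortical neurons on MEA were exposed to 0.03-40 uM compound on DIV 13 or 15 and recorded for 40 min at 37 C.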

Assay [6] in a line: CCTE_Shafer_MEA_acute_cross_correlation_area: CCTE's Neural Acute Assay for Area of Cross Correlation, Shafer Lab (AID 2284024).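 Further: rat primary cortical neuron networks on 48-well MEA at DIV 13 or 15 with 40 min exposure; area under pooled inter-electrode spike cross-correlation near zero lag as percent change from own baseline; curves fitted for loss of cross-correlation area so actives lower synchrony.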 The essentials:
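Plates equilibrated 20 min at 37 C, then 40 min baseline was recorded, compound was added (0.03-40 uM), and a further 40 min was recorded. Wells needed ≥10 active electrodes (≥5 spikes/min) on exposure day.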

A short description of assay [7]: CCTE_Shafer_MEA_acute_synchrony_index: CCTE's Neural Acute Assay for Synchrony, Shafer Lab (AID 2284027).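 Further: network synchrony index of spontaneous spiking in primary rat cortical neurons on MEAs; fitted for loss of signal so actives lower synchrony relative to DMSO.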 The essentials: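 The synchrony index is taken as percent change per well between a 40 min baseline and a 40 min recording with compound (0.03–40 uM), at 37C. Rat cortical cultures on multiwell MEAs at DIV 13 or 15, spike threshold 8× rms noise.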
Assay [8] in a line: CCTE_Shafer_MEA_dev_firing_rate_mean: CCTE's Neural Network Formation Assay for Mean Firing Rate, Shafer Lab (AID 2284031). The essentials: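 Spike frequency (spikes/recording length, averaged over active electrodes) was recorded on days 5, 7, 9 and 12 and collapsed to AUC; rat cortical cultures received compound continuously over 12 days of network development.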
Assay [9] is described as follows: CCTE_Shafer_MEA_dev_per_burst_spike_percent: CCTE's Neural Network Formation Assay for Percent of Spikes in a Burst, Shafer Lab (AID 2284032). The essentials: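 Value is trapezoidal AUC over recordings on days 5, 7, 9 and 12 of the well-mean fraction of spikes falling in single-electrode bursts; rat cortical cultures exposed continuously from plating, treatment renewed DIV 5 and 9, fitted downward against DMSO.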

Assay [10] can be described thus: CCTE_Shafer_MEA_dev_burst_rate: CCTE's Neural Network Formation Assay for Burst Rate, Shafer Lab (AID 2284042). The essentials:
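Cells plated, treated day 0; recorded DIV 5, 7, 9, 12; fed and re-treated DIV 5, 9. Endpoint: bursts per recording time, active-electrode well mean, trapezoidal AUC, fitted in decreasing direction against DMSO baseline.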

A short description of assay [11]: CCTE_Shafer_MEA_dev_per_burst_interspike_interval: CCTE's Neural Network Formation Assay for Burst Interspike Interval, Shafer Lab (AID 2284044). The essentials:
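Neurons from rat cortex plated onto PEI-coated MEA wells with laminin […] at 1.5 x 10^5 cells/well, then treated from day 0. Media and compound fully replaced on DIV 5 and 9. Extracellular spontaneous firing recorded four times; interspike interval per burst summarised as AUC.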

A short description of assay [12]: CCTE_Shafer_MEA_dev_burst_duration_mean: CCTE's Neural Network Formation Assay for Mean Burst Duration, Shafer Lab (AID 2284045).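 On AC50: curve fitted for loss meaning shorter burst duration than DMSO.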 The essentials: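 Rat cortical cultures, 1.5 x 10^5 cells/well with laminin drop; continuous dosing days 0–12, media plus treatment refreshed DIV 5, 9. AxIS adaptive spike detection; mean single-electrode burst duration, AUC over four recordings, negative direction vs DMSO.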

Assay [13] can be described thus: CCTE_Shafer_MEA_dev_interburst_interval_mean: CCTE's Neural Network Formation Assay for Mean Interburst Interval, Shafer Lab (AID 2284046).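 Further: well-mean interburst interval of bursting electrodes as AUC over four recording days; curve fitted for decrease in interburst interval relative to DMSO.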 The essentials:
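Developing rat cortical networks on 48-well MEAs receive compound from the day of plating. Burst intervals from each active electrode are averaged per well, and AUC over the recording days is fitted in the negative direction against DMSO.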

A short description of assay [14]: CCTE_Shafer_MEA_dev_inter_network_spike_interval_mean: CCTE's Neural Network Formation Assay for Mean Inter-network Spike Interval, Shafer Lab (AID 2284047). The essentials: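 Rat cortical cultures, 1.5 x 10^5 cells/well on 48-well MEA plates; continuous exposure days 0–12, medium and compound refreshed DIV 5, 9. Mean time between consecutive network-spike peaks; AUC across DIV 5/7/9/12; DMSO baseline, negative fitting direction.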

Assay [15] can be described thus: CCTE_Shafer_MEA_dev_network_spike_number: CCTE's Neural Network Formation Assay for Number of Network Spikes, Shafer Lab (AID 2284048).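 Further: synchronized bursts across electrodes counted on days 5 7 9 12 and integrated as AUC.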 The essentials:
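Rat cortical primary cultures on 48-well MEA (16 electrodes/well); continuous exposure DIV 0–12, full medium and treatment exchange DIV 5, 9. Readout: network spike count, AxIS adaptive detection, recordings DIV 5/7/9/12 collapsed to AUC; loss-of-signal fit, DMSO baseline.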

The nature of assay [16]: CCTE_Shafer_MEA_dev_network_spike_peak: CCTE's Neural Network Formation Assay for Mean Number of Electrodes in Network Spike, Shafer Lab (AID 2284049). The method in brief: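 Network-spike peak electrode count from recordings on days 5, 7, 9 and 12 was combined as trapezoidal area under the curve. Rat cortical cultures were treated continuously from plating, with compound renewed at each feed (DIV 5, 9); fits versus DMSO.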

The nature of assay [17]: CCTE_Shafer_MEA_dev_network_spike_duration_std: CCTE's Neural Network Formation Assay for Standard Deviation of Network Spike Duration, Shafer Lab (AID 2284052).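 Further: hits are decreases in network spike duration SD versus DMSO vehicle.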 The method in brief: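 Read-out is the trapezoidal area-under-the-curve across recordings made on days 5, 7, 9 and 12, fitted in the negative direction against DMSO baseline. Neurons were primary rat cortical cells treated from day 0, with treatment renewed at each feed.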

The target of assay [18] is bovine Estrogen Receptor (ER), ESR1 (gene 407238) (UniProt P49884). Briefly: NVS_NR_bER: NovaScreen (NVS) Nuclear Receptor Binding Assay for bovine Estrogen Receptor (ER) (AID 2283345; active means hit-call score of the fitted dose curve at least 0.9, where 1 is the maximum;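 further: actives lower the bound radioligand count which means they displace the ER ligand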). The method in brief: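 Scintillation counting of displaced radioligand gave the readout; bovine uterine membrane extract supplied the receptor. Measured 18 h post-dose, normalized to DMSO baseline. Single 25 uM duplicate screen preceded concentration-response follow-up.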
bovine Estrogen Receptor (ER), ESR1 (gene 407238), sequence (P49884 whole entry, looked up): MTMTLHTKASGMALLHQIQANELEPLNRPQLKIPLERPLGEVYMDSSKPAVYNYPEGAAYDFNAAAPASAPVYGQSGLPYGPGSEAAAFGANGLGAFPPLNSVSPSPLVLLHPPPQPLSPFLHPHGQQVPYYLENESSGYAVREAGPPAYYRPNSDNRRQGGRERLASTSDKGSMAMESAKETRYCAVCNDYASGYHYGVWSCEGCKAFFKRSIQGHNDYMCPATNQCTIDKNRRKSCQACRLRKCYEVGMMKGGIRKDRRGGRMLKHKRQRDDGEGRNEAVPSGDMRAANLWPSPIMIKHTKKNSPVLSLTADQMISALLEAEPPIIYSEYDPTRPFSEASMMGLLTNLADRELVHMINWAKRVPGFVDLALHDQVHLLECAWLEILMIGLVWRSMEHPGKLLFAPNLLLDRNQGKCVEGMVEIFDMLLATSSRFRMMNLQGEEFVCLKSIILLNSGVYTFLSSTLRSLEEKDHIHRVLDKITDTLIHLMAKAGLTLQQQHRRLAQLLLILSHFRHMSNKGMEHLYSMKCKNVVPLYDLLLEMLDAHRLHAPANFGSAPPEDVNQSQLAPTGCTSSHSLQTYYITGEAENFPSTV

Assay [19] in a line: CCTE_Simmons_CellTiterGLO_HEK293T: Viability Assessment in CCTE's Assays for Thyroperoxidase (TPO) Inhibition, Simmons Lab (AID 2283665; active means hit-call score of the fitted dose curve at least 0.9, where 1 is the maximum;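 on AC50: cells exposed to compound for 24 h before readout; actives reduce ATP signal below DMSO vehicle meaning cytotoxicity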). The essentials:
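Luciferase-coupled ATP content after 24 h exposure gives viability; 8-point series from 5 nM to 87.5 uM final in 0.5% DMSO. Human HEK293T cells, 1% FBS medium, three biological replicates, dichlone positive control.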

For assay [20], the target named is chimpanzee Androgen Receptor (AR), AR (gene 747460) (UniProt O97775). The experiment in a line: NVS_NR_cAR: NovaScreen (NVS) Nuclear Receptor Binding Assay for chimpanzee Androgen Receptor (AR) (AID 2283346; active means hit-call score of the fitted dose curve at least 0.9, where 1 is the maximum;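 further: radioligand displacement from AR measured by scintillation counting in a cell-free assay; a loss of bound radioligand signal versus DMSO counts as binding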). The method in brief:
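Radioligand binding to chimpanzee AR expressed in Sf9/Sf21 cells, cell-free, measured 72 h after dosing by lysate-based scintillation counting. Loss of signal vs DMSO; initial duplicate screen at 25 uM, actives retested in concentration series.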

Inconclusive results are not listed. The source made the active and inactive calls. How the source made its calls, unless noted: active means hit-call score of the fitted dose curve at least 0.9, where 1 is the maximum; inactive means score below 0.9.

chimpanzee Androgen Receptor (AR), AR (gene 747460), sequence (O97775 whole entry, looked up): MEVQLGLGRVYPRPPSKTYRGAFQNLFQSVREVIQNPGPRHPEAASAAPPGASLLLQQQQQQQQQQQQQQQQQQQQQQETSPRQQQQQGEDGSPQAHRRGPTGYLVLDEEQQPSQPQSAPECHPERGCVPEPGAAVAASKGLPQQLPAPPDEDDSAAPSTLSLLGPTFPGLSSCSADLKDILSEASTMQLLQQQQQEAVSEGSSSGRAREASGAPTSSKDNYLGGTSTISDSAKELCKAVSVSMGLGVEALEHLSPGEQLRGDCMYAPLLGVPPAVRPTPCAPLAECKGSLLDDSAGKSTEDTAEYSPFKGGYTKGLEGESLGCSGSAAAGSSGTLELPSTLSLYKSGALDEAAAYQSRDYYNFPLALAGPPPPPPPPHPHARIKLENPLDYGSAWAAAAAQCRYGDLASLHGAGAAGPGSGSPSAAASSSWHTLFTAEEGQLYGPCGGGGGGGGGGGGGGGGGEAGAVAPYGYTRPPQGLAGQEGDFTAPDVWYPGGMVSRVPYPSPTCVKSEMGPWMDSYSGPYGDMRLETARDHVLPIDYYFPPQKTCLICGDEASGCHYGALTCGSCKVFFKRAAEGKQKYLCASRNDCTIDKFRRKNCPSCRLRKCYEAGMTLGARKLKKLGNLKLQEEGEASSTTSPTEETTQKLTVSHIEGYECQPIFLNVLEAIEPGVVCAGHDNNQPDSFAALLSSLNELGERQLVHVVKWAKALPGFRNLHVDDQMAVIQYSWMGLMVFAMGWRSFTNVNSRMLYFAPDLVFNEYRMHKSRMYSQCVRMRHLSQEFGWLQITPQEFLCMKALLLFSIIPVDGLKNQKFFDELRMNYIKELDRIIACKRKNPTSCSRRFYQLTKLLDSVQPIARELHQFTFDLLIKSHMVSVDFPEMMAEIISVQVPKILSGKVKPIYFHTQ
Muscarinic acetylcholine receptor M2 (Homo sapiens), sequence (P08172 whole entry, looked up): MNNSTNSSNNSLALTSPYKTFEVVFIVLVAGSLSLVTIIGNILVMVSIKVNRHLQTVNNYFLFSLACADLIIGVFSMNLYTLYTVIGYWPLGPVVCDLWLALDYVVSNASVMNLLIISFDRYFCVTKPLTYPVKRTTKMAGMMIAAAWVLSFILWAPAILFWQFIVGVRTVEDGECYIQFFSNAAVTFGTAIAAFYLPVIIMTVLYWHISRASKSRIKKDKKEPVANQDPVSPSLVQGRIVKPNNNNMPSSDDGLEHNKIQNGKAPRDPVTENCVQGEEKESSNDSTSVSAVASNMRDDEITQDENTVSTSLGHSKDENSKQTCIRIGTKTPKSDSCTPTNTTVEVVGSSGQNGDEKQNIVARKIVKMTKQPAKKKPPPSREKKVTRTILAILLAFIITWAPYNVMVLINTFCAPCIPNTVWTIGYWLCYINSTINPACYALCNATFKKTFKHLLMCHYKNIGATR

In the case of `C1=CCC=C1`, the molecule was called inactive in [1].

On to `CN(C)CCC(c1ccc(Cl)cc1)c1ccccn1` (configuration not stated), for which the half-maximal activity concentration (AC50) in assay [2] is 5 µM (active); in [3], 10.3 µM (active); in assay [4], 3.59 µM (active); in [5], 22.8 µM (active); in [7], 27.7 µM (active). Also, the outcome in assay [6], in assay [8], in assay [9], in assay [10], in assay [11] and in assay [12] was inactive. Also, the outcome in assay [13], in assay [14], in assay [15], in assay [16] and in [17] was inactive.

Turning to `COC(OC)C(C)c1ccccc1` (configuration not stated), the outcome in assay [18] was inactive.

As to `CC1(C)S[C@@H]2[C@H](NC(=O)[C@H](N)c3ccccc3)C(=O)N2[C@H]1C(=O)O`, the result in assay [4], in [6], in assay [8], in assay [9], in assay [10] and in [11] was inactive. The call in assay [13], in [14], in [15], in assay [16] and in assay [17] was inactive. Moreover, the AC50 in [5] was 3.57 µM (active); in assay [7] it was 0.0846 µM (active); in [12], 22.6 µM (active).

For `CN(C)c1ccc(C(c2ccccc2)c2ccc(N(C)C)cc2)cc1`, in assay [19], the AC50 was 25.3 µM (active).

Consider `CCCCCCCCCCCCCCCCCC[N+](C)(C)C`, for which the figures for the AC50 in assay [2] and in assay [3] were 0.826 µM (active) and 1.06 µM (active), respectively.

For the molecule `Cc1cc(C)c(S(=O)(=O)O)cc1N=Nc1cc(S(=O)(=O)O)c2ccccc2c1O`, in assay [19], the AC50 is 13.1 µM (active).

Regarding `CN(C)Cc1cc(C(C)(C)C)c(O)c(C(C)(C)C)c1`, the molecule was called inactive in assay [4], in assay [5] and in [6]. For the same molecule, in assay [7], the AC50 is 22.8 µM (active).

For the molecule `NC(N)=Nc1nc(CSCCC(N)=NS(N)(=O)=O)cs1`, the result in assay [4], in assay [5], in assay [6], in assay [7], in assay [8] and in [9] was inactive. Moreover, the molecule was classed as inactive in assay [10], in [11], in assay [12], in [13], in assay [14] and in [15]. The outcome in assay [16] and in [17] was inactive.

As for `CCCCC(CC)COC(=O)CS` (configuration not stated), in [19], the molecule was classed as inactive.

Regarding `Cc1cc(-n2nc3ccc(Cl)cc3n2)c(O)c(C(C)(C)C)c1`, the half-maximal activity concentration (AC50) in assay [20] is 0.741 µM (active).

`Cc1ccccc1S(N)(=O)=O`: the AC50 in assay [20] is 1.88 µM (active).

Turning to `Sc1nc2ccccc2s1`, the half-maximal activity concentration (AC50) in assay [2] was 3 µM (active). Besides, the molecule was classed as inactive in assay [19].

Regarding `CCC(C)=NO`, in [1], the result was inactive.

As to `COC(=O)/C=C\C(=O)OC`, the molecule was called inactive in assay [20].

In the case of `CCCCOC(=O)COc1ccc(Cl)cc1Cl`, in assay [1], the outcome was inactive.

On to `CCCCCCCCCC/C=C/C1CC(=O)OC1=O` (configuration not stated), for which the molecule was called inactive in assay [18].

For the molecule `CCCCCC1CCCC(=O)O1` (configuration not stated), the result in assay [20] was inactive.

Take `Clc1ccccn1`: the molecule was called inactive in assay [3].

On to `Cc1cc2nc3c(=O)[nH]c(=O)nc-3n(C[C@H](O)[C@H](O)[C@H](O)CO)c2cc1C`, for which, in [18], the call was inactive.

As for `O=[N+]([O-])c1ccc(ON=Cc2cc(Br)c(O)c(Br)c2)c([N+](=O)[O-])c1`, the outcome in assay [18] was inactive.

(Values after PubChem BioAssay (EPA / NIEHS).)
